# Screening results from PubChem BioAssay.
# SENP8 block-1 = SENP8 protease inhibitors, primary screen, biochemical, luminescence; Sentrin-specific protease 8 (Homo sapiens), Q96LD8; purified SENP8, Z-RLRGG-aminoluciferin cleavage; inhibition, % at 10 µM; 330,000 tested, 1.2% active; AID 2540, 2010; in the data active means inhibition above about 50%
# Target sequence (Q96LD8 whole entry, looked up): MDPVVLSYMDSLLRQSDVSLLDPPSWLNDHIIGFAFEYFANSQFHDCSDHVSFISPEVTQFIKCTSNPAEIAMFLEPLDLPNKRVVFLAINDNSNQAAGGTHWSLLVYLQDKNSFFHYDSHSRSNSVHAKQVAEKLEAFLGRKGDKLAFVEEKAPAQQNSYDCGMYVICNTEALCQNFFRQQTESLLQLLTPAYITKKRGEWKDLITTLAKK
# SENP7 block = SENP7 protease inhibitors, primary screen, biochemical, luminescence, uHTS. Sentrin-specific protease 7 (Homo sapiens), Q9BQF6. recombinant SENP7, Z-RLRGG-aminoluciferin luminescence, 40 min. inhibition, % at 5 µM. 330,000 tested, 1.5% active. AID 434973, 2010;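 active means inhibition above about 50% at the single test dose, limit read from the data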;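 further: plate controls were DMSO with enzyme for no effect and no enzyme buffer wells for full effect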
# SENP8 block-2 = human SENP8 protease inhibitors, primary screen, biochemical, fluorescence, Nedd8 protein substrate, uHTS; Sentrin-specific protease 8 (Homo sapiens), Q96LD8; recombinant SENP8; inhibition, % at 20 µM; 360,000 tested, 0.64% active; AID 602440, 2012; in the data active means inhibition mostly above about 40%, no sharp cut-off; inactive means mostly below about 27%
# SENP6 block = SENP6 protease inhibitors, primary screen, biochemical, luminescence, uHTS | Recombinant SENP6 catalytic domain, aminoluciferin luminescence | inhibition, % at 10 µM | 330,000 tested, 1.8% active;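 active means inhibition above about 50% at the single tested dose, limit read from the data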;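 further: plate controls were DMSO wells with enzyme for no effect and DMSO wells lacking enzyme for full effect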
# C8 TRAIL sens = viability loss with TRAIL in NB7+C8 cells, primary screen, TRAIL sensitizer project, cell-based, ATPlite luminescence | 360,000 tested, 1% active | inhibition (viability loss, TRAIL sensitization), % at 10 µM | AID 624354, 2012;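 active means compounds causing at least 50% loss of cell viability in the single-dose screen, relative to plate controls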
# PPC-1+TRAIL kill = compounds killing PPC-1 cancer cells with TRAIL present, primary screen, TRAIL potentiator project, ATPLite luminescence, uHTS; 220,000 tested, 0.41% active; cell killing (% activity), % at 4 µM or 5 µM; AID 1443, 2008; PPC-1 cells + TRAIL, ATPLite viability luminescence;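 active means cell killing above 50% in the first pass at 4 µM, then a duplicate retest at 5 µM averaging 50% or more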;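 further: plate controls were cells with TRAIL plus DMSO for no effect and medium-only wells lacking cells for full effect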
# SENP8 conf = SENP8 protease inhibitors, retest, confirmation, biochemical, luminescence, single concentration; Recombinant SENP8, Z-RLRGG-aminoluciferin luminescence, 60 min; 6,200 tested, 40% active; inhibition, % at 12.5 µM; AID 488912, 2010; shares compounds with SENP7 block;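 active means mean inhibition across replicates above about 50%, limit read from the data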
# SENP6 conf = SENP6 protease inhibitors, confirmation, biochemical, luminescence, single concentration. AID 488915, 2010. inhibition, % at 12.5 µM. 6,200 tested, 58% active. recombinant SENP6, Z-RLRGG-aminoluciferin luminescence. shares compounds with SENP7 block
# SENP7 confirm = SENP7 protease inhibitors, retest, confirmation, biochemical, luminescence, single concentration; shares compounds with SENP7 block; inhibition, % at 12.5 µM; recombinant SENP7, Z-RLRGG-aminoluciferin luminescence, 40 min; 6,200 tested, 69% active
# Casp3 select = caspase-3 protease inhibitors, confirmation, selectivity assay for SENP inhibitor project, biochemical, single concentration | purified caspase-3, Z-DEVD-aminoluciferin luminescence, 60 min | shares compounds with SENP7 block | 6,200 tested, 60% active | inhibition, % at 12.5 µM;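 active means mean inhibition above about 50%, limit read from the data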;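 further: plate controls were enzyme with DMSO for no effect and wells without caspase-3 for full effect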
# Target sequence (P42574 28-227 limits assumed): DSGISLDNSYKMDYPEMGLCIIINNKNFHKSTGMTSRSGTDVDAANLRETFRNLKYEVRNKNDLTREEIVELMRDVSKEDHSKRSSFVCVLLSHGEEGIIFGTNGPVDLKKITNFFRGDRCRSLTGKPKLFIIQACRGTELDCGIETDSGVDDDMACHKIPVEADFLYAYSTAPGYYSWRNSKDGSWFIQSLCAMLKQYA
# SENP luc ctr = counter-screen for SENP inhibitors: luminescence interference; inhibition, % at 12.5 µM; 6,200 tested, 39% active; Pre-incubated SENP8/Z-RLRGG-aminoluciferin, luciferase luminescence interference; shares compounds with SENP7 block; AID 488919;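 active means mean inhibition above about 50% when retested at one dose, limit read from the data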;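 further: plate controls were DMSO wells with completed reaction for no effect and substrate without enzyme for full effect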
# Numbers without * were called inactive; i = inactive; . = no result given. Only some compounds are listed: those with a hit (about 3% of all), similar ones and a draw of the others.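 How the source made its calls, unless noted: active means mean inhibition above about 50% in the one-dose retest (limit read from the data); inactive means the rest.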
SMILES,SENP8 block-1,SENP7 block,SENP8 block-2,SENP6 block,C8 TRAIL sens,PPC-1+TRAIL kill,SENP8 conf,SENP6 conf,SENP7 confirm,Casp3 select,SENP luc ctr
CCN1CC2([N+](=O)[O-])C=CC(=O)C([N+](=O)[O-])(C1)C2CC(=O)c1ccccc1 (centres undefined),-0.9,9.6,35.2,3.6,-11.0,7.5,.,.,.,.,.
COc1ccc(N2CC(C(=O)OCC(=O)Nc3cccc(C)c3C)CC2=O)cc1 (centres undefined),1.8,6.0,-2.3,0.3,10.3,.,.,.,.,.,.
CN(C1=C(NC(=O)c2ccccc2)C(=O)c2ccccc2C1=O)C1CCS(=O)(=O)C1 (centres undefined),60.0*,53.0*,63.8*,95.0*,35.3,9.7,69.9*,86.8*,57.3*,75.2*,0.2
CCCC(=O)Nc1ccc(NC(=O)c2cccc(OC)c2)nc1,15.8,46.1,16.6,52.3*,8.7,18.9,42.2,38.9,75.2*,76.4*,52.2*
O=C(CNc1cccc2ccccc12)N/N=C/c1ccccn1,71.3*,28.7,-38.7,83.3*,-20.2,-0.2,13.5,15.3,6.5,-1.5,-0.1
CCOc1ccc(C(=O)Nc2ccc3c(c2)OCCO3)cc1,71.2*,86.3*,8.1,83.8*,55.3*,.,-7.2,77.3*,95.1*,87.2*,69.4*
Brc1ccc(/C=N/Nc2nc3ccccc3o2)cc1,8.8,55.4*,-32.7,22.9,2.2,.,21.6,17.7,32.4,25.9,41.3
COc1cccc(-c2nc(=S)c3c(o2)CCCC3)c1,33.5,0.4,9.8,65.0*,9.7,19.7,37.5,21.2,59.7*,28.5,25.3
O=C(NNc1ccc([N+](=O)[O-])cc1[N+](=O)[O-])C1C2CCCCC21 (centres undefined),-1.0,4.2,11.8,-13.3,-13.2,31.6,.,.,.,.,.
CN(C)S(=O)(=O)Oc1ccc(C(=O)Nc2ccc([N+](=O)[O-])cc2)cc1,-3.0,6.1,22.3,-2.6,14.1,-27.1,.,.,.,.,.
Cc1ccc(NC(=O)c2ccn(C)n2)c(Br)c1,42.3,44.0,18.0,60.8*,41.3,34.8,46.6,41.9,80.6*,68.3*,61.2*
Cc1nc(Cl)cc(N/N=C/c2ccc(O)cc2)n1,89.3*,90.6*,1.5,87.3*,18.1,.,90.1*,89.6*,99.4*,89.8*,87.2*
CCC(C(=O)NCc1ccco1)n1nc(C)n2c(cc3occc32)c1=O (centres undefined),4.7,-5.0,11.2,2.1,2.8,.,.,.,.,.,.
Cc1ccc(S(=O)(=O)N(C)c2ccccc2C(=O)NC2CCCC2)cc1,-2.0,3.7,22.7,0.2,13.1,-2.4,.,.,.,.,.
O=C(CSCc1ccc(Cl)cc1)Nc1cc([N+](=O)[O-])ccc1O,0.9,-1.2,21.5,-14.2,6.1,5.4,.,.,.,.,.
CC(C)(C)c1ccc(C(=O)Nc2ccccc2Cl)cc1,70.0*,75.6*,11.3,80.4*,39.5,21.0,1.1,76.1*,94.2*,60.1*,61.4*
CC(C)Oc1ccc2c(=O)c(-c3ccccc3)coc2c1,60.9*,70.7*,1.4,68.4*,21.4,37.4,6.9,25.2,51.6*,36.0,13.4
COC(=O)c1cc(C(=O)c2ccc(C(C)(C)C)cc2)c[nH]1,-2.3,1.4,10.1,1.6,-6.3,-0.1,.,.,.,.,.
COc1ccc(N/C(=N\c2nc(C)cc(C)n2)NC(C)=O)cc1OC,-5.9,3.7,-16.9,-5.8,-0.9,8.5,.,.,.,.,.
CC(=O)c1ccc(NC2=C(N3CCOCC3)C(=O)c3ccccc3C2=O)cc1,29.1,9.0,59.2*,53.2*,16.2,-6.5,21.1,56.0*,36.8,9.2,2.3
Cc1ccc(NCC(=O)Nc2cccc(S(=O)(=O)N(C)C)c2)cc1S(=O)(=O)N1CCCCCC1,1.9,5.5,-0.8,-1.1,22.8,.,.,.,.,.,.
CCn1nccc1C(=O)Nc1ccc(C(=O)OC(C)C)cc1,67.4*,76.2*,7.4,76.9*,17.7,.,8.5,68.3*,88.0*,66.6*,59.2*
CCOC(=O)COn1c(-c2cccc(Cl)c2)nc2ccc([N+](=O)[O-])cc21,86.9*,90.4*,6.9,94.1*,6.3,40.0,80.9*,81.1*,92.5*,65.2*,68.8*
O=C1NC(=Nc2ccccc2Cl)S/C1=C\c1cccc([N+](=O)[O-])c1O,86.0*,8.7,47.9*,92.7*,9.4,.,89.8*,92.0*,79.0*,52.0*,81.2*
O=C(O)c1cc(O)c2c(c1)C(=O)c1cc(O)cc(O)c1C2=O,28.3,-5.8,2.8,51.9*,-1.9,12.4,67.0*,60.0*,84.3*,23.3,72.1*
SMILES,SENP8 block-1,SENP7 block,SENP8 block-2,SENP6 block,C8 TRAIL sens,PPC-1+TRAIL kill,SENP8 conf,SENP6 conf,SENP7 confirm,Casp3 select,SENP luc ctr
O=C(COC(=O)c1cccc(O)c1)c1ccccc1,78.5*,86.8*,2.1,85.5*,4.5,.,86.4*,86.7*,97.2*,87.5*,86.5*
CC(C)(C)c1ccc(S(=O)(=O)NC(=O)C2(C)CCN2C(=O)C2CCCCC2)cc1 (centres undefined),.,.,-1.6,.,-14.2,.,.,.,.,.,.
COc1c(Cl)cccc1-c1cn2ccccc2n1,88.5*,92.7*,-412.8,93.0*,73.3*,38.8,92.7*,92.6*,100.7*,92.2*,44.2
CC(=O)c1cccc(Nc2nc(-c3ccccc3)nc3ccccc23)c1,0.2,-0.4,i,-4.6,10.2,.,.,.,.,.,.
CC1(C(=O)NCc2ccco2)Cc2c(-c3ccccc3)ccnc2O1 (centres undefined),.,.,20.1,.,16.1,.,.,.,.,.,.
CCN1CCN(C(=O)/C=C/c2ccc(C(C)C)cc2)CC1,-6.1,-3.8,12.6,-13.8,-0.8,.,.,.,.,.,.
O=[N+]([O-])c1ccc(/C=N/Nc2ccccn2)cc1,-18.0,15.4,30.4,-12.5,1.5,.,.,.,.,.,.
CN(C)c1ccc(CCc2ccc(N)cc2)cc1,-4.8,10.6,-459.7,-8.3,-2.0,.,.,.,.,.,.
